Assay outcomes from PubChem BioAssay.
esBAF inh: Bmi1 luciferase reporter increase in mESCs, primary screen, esBAF inhibitor project, mouse ES cells, Bmi1 luciferase knock-in, single point | 24 h; 100% = twice the neutral-well signal | reporter increase, % at 12.5 µM | hit rate 2% among 350,000; in the data active means activation above about 40%; inconclusive means no clear call, values can overlap the other calls;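 further: 0% = median of the plate's neutral control wells and 100% = double that signal; a rise in the Bmi1 reporter signal indicates esBAF inhibition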
Statin myotox sup: suppressors of statin myotoxicity in C2C12 myotubes, primary screen, cell-based, single point, plate reader; C2C12 myotubes + simvastatin, ATP luminescence, 48 h; scaled: DMSO 0, geranylgeraniol control 100; rescue of ATP level, % at 7.49 µM; hit rate 0.78% among 330,000; AID 602340, 2012;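 active means mean ATP rescue above about 67%, or every replicate alone reaching that limit, limit read from the data, passing the limit was not always enough; inconclusive means no clear call, values can overlap the other calls; inactive means mean under the limit and some replicate under it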;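 further: myotubes were challenged with 10 µM simvastatin during compound exposure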
Rtt109 HAT inh: inhibitors of C. albicans Rtt109/Vps75 HAT, primary screen, biochemical, ThioGlo CoA-SH fluorescence, plate reader. AID 540336, 2011. hit rate 0.16% among 330,000. inhibition, % at 34.9 µM. purified Rtt109/Vps75, 4 h;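 active means inhibition of at least 50% in every replicate; inconclusive means best replicate reaches 50% inhibition but some replicates fall short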
Target sequence (Q5AAJ8 whole entry, looked up): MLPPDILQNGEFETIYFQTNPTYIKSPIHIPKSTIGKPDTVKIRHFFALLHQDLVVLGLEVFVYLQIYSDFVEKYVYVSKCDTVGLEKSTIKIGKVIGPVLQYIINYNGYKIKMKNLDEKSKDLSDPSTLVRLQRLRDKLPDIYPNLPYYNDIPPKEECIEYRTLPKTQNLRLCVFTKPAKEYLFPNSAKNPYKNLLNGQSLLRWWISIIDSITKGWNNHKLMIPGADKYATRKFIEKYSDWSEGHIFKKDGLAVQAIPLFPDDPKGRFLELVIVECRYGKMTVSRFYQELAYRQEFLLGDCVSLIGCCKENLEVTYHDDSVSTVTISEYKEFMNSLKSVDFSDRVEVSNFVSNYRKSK
MITF TRPM1 HTS: activators of MITF-driven TRPM1 promoter reporter, primary screen, cell-based, SK-MEL-5, luciferase, single point. SK-MEL-5 TRPM1-promoter luciferase, 24 h; % of positive control, neutral wells = 0. activation, % at 12.5 µM. hit rate 0.75% among 300,000;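 active means mean activation of at least 80% with every replicate also reaching 80%; inconclusive means mean reaches 80% but some replicate falls short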;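 further: 0% = neutral control wells and 100% = parthenolide positive control wells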
Wnt bcat act: Wnt/beta-catenin pathway activators, primary screen, cell-based, plate reader, single point. Wnt/beta-catenin reporter cell assay, activator. activation, % at 9.35 µM. hit rate 1.2% among 300,000; in the data active means activation above about 30%, passing the limit was not always enough; inconclusive means no clear call, values can overlap the other calls;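 further: 0% = neutral control wells and 100% = positive control wells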
* marks the source's active call; other numbers are inactive results; ? = inconclusive; / = no result given; ! = repeats disagree. Sampled rows, rich in hits. Any-hit rate of the full collection: about 3.1%.

SMILES	esBAF inh	Statin myotox sup	Rtt109 HAT inh	MITF TRPM1 HTS	Wnt bcat act
CN(C)c1ccc(NC(=O)c2ccc(COc3cccc(Cl)c3)o2)cc1	74*	6	-3	13	/
COc1ccc(-c2cc(C(=O)N3CCCCCC3)no2)cc1	-9	-26	7	42	-2
Cc1ccc(NC(=O)Nc2ccc3c(c2)OCO3)nc1	48*	5	7	130*	?
Cc1cccc(NC(=O)COc2ccc3oc4c(c3c2)CCCC4)n1	17	134*	4	19	2
O=C(c1ccco1)N1CCN(S(=O)(=O)Cc2ccc(Cl)cc2)CC1	/	/	-1	3	42*
CCCc1nnc(NC(=O)c2c(O)c3c([nH]c2=O)CCCC3)s1	/	/	-6	/	-3
O=C(Nc1ccon1)c1sc2cc(F)ccc2c1Cl	71*	-9	3	/	/
C[C@H](CO)N1C[C@H](C)[C@@H](CN(C)Cc2ccccc2)Oc2cc(C3=CCCCC3)ccc2S1(=O)=O	/	-70	/	/	/
C[C@@H]1CN([C@H](C)CO)C(=O)Cc2cc(NC(=O)C3CC3)ccc2O[C@H]1CN(C)C(=O)Nc1cccc2ccccc12	5	-3	/	/	/
CCCNC(=O)[C@H]1[C@H](CO)[C@H]2Cn3c(ccc(-c4cccc(C(=O)N(C)C)c4)c3=O)[C@@H]1N2	-4	-5	/	/	/
COc1ccc(/C=C/C2=NC(=C\N(C)C)/C(=O)O2)cc1	51*	114*	-44	47	-1
O=C1CCCCCN1Cc1nnc(SCc2nc3ccccc3s2)n1-c1ccccn1	?	2	-14	/	57*
Cc1cc(NC(=O)COC(=O)c2cccc(S(=O)(=O)N3CCOCC3)c2)no1	1	9	3	/	-3
C[C@@H]1CN([C@@H](C)CO)C(=O)c2cc(NC(=O)Nc3ccc(C(F)(F)F)cc3)ccc2O[C@@H]1CN(C)Cc1ccc(C(=O)Nc2ccccc2N)cc1	-21	72*	/	/	/
COc1ccc(C(=O)Nc2ccc(Cl)c(Cl)c2)c(OC)n1	66*	/	-3	46	16
CSc1ccc(/C=C/C(=O)c2c(O)cc(C)oc2=O)cc1	54*	1	-59	28	19
C[C@H]1CN([C@@H](C)CO)C(=O)c2cc(NC(=O)C3CC3)ccc2O[C@H]1CN(C)C(=O)Nc1ccc(C(F)(F)F)cc1	4	-6	/	/	/
COC(=O)Cn1c2ccc(Cl)cc2c2nc(C)sc21	/	/	-3	-4	0
COCCNC(=O)C(c1ccc(C)o1)N(Cc1ccc(OC)cc1)C(=O)Cn1nnc2ccccc21 (configuration not stated)	5	104*	1	0	4
Clc1ccc2nc(-c3ccc(Cl)nc3)[nH]c2c1	58*	-33	-2	42	-1
CCOC(=O)c1c(C)oc2c1c1c(c3ccccc32)OCN(Cc2cccnc2)C1	74*	4	2	27	/
O=C1C[C@@H]2c3c(cccc3CN1Cc1ccc(Br)cc1)C[C@@H](O)[C@H]2O	11	100*	-8	-6	2
COc1cc(/C=N/NC(=O)c2nnn(-c3nonc3N)c2C)ccc1OCc1ccc(Cl)cc1	56*	-38	/	/	0
Oc1ccc(NCc2ccccc2OCc2ccccc2)cc1	/	/	-1	-7	39*
COc1ccc(S(=O)(=O)Nc2cccc3c2O[C@H](CN(C)Cc2ccc(C(=O)O)cc2)[C@H](C)CN([C@@H](C)CO)C3=O)cc1	-3	/	/	/	/
SMILES	esBAF inh	Statin myotox sup	Rtt109 HAT inh	MITF TRPM1 HTS	Wnt bcat act
CC(C)NC(=O)Nc1ccc2c(c1)C(=O)N([C@H](C)CO)C[C@@H](C)[C@H](CN(C)C(=O)Nc1ccc(F)cc1)OCCCC[C@@H](C)O2	7	/	/	/	/
Cc1nn(-c2ccccc2)c(C)c1C(=O)OCC(=O)Nc1ccccc1C(F)(F)F	46*	6	-7	28	13
O=C(Nc1ccccc1F)N1C[C@H]2[C@@H](c3ccccc31)[C@H](CO)N2C(=O)C1CCCC1	20	6	/	/	/
COCCNC(=O)[C@H]1[C@H](CO)[C@H]2Cn3c(cccc3=O)[C@@H]1N2Cc1cc(F)ccc1F	-3	-2	/	/	/
CNc1cc([N+](=O)[O-])ccc1N/C=C/C(=O)c1cccs1	14	43	-5	8	/
CN1[C@H](C(=O)NCC2CC2)[C@@H](CO)[C@@H]2Cn3c(ccc(-c4ccc(F)cc4)c3=O)[C@@H]21	-1	-5	/	/	/
CC1(C(=O)Nc2nc3ccccc3s2)CC1(Br)Br (configuration not stated)	?	-5	5	83*	14
COc1cc(/C=C/C(=O)OC2CC3CCC2(C)C3(C)C)ccc1O (configuration not stated)	47*	8	11	10	-1
Cc1cc(C(=O)CSc2ccc(F)cc2)cc(C)c1O	56*	-5	3	66	11
COc1ccc(C(=O)c2sc(Nc3ccccc3)nc2N)cc1	25	78*	3	/	-1
Cc1ccc(NC(=O)C(=O)NCC2CCCN2S(=O)(=O)c2cccs2)cc1 (configuration not stated)	7	-2	6	6	-1
C[C@@H]1CCCCO[C@H](CN(C)S(=O)(=O)c2cn(C)cn2)[C@H](C)CN([C@@H](C)CO)C(=O)c2cc(NC(=O)Nc3ccc(F)cc3)ccc2O1	6	/	/	/	/
O=C(NCCN1CCCC1)[C@H]1N[C@H]2c3ccc(C4=CCCCC4)c(=O)n3C[C@H]2[C@@H]1CO	0	-7	/	/	/
CCCSc1nc2c(c(=O)[nH]c(=O)n2C)n1C	2	92*	2	-3	-4
CN(C)CCCNC(=O)[C@H]1[C@H](CO)[C@H]2Cn3c(ccc(-c4ccc(F)cc4)c3=O)[C@@H]1N2C	1	0	/	/	/
O=C1c2sc3nc4ccccc4n3c2C(=O)N1c1ccccc1Cl	12	13	8	4	3
COCc1nc2ccccc2n1CCCOc1ccccc1	8	127*	3	/	-2
CCOc1ccccc1C=NNc1ccc([N+](=O)[O-])cn1	-6	7	3	-7	-2
C[C@@H]1CN([C@H](C)CO)C(=O)c2cccc(NC(=O)C3CC3)c2O[C@H]1CN(C)Cc1ccc(-c2ccccc2)cc1	3	-15	/	/	/
COC(=O)[C@H]1[C@H](CO)[C@H]2Cn3c(ccc(C4=CCCC4)c3=O)[C@H]2N1C(=O)C1CC1	-4	-6	/	/	/
CN1[C@@H]2c3ccc(-c4ccncc4)c(=O)n3C[C@H]1[C@H](CO)[C@H]2C(=O)NCCc1ccccc1	-2	-25	/	/	/
Cc1ccc(-c2ccccc2[C@@H]2C[C@H]3CN(C)C(=O)[C@]34CCCN24)o1	-7	103*	4	-2	0
O=C1CCCCC1C(=O)c1cn(-c2ccc(Cl)c(Cl)c2)nn1 (configuration not stated)	63*	7	-5	64	1
COC(=O)CCc1nc2c(C#N)c(-c3ccc(Cl)cc3)ccn2n1	-10	5	2	-2	1
COc1ccccc1NC(=O)C(=O)c1cn(CC(=O)N2CCCC2)c2ccccc12	72*	16	5	33	9
CN1CCc2c(sc(/N=C/c3c[nH]c4ccccc34)c2C#N)C1	/	/	/	/	39*
O=[N+]([O-])c1cc(/C=N/N2CCCCC2)ccc1Cl	/	/	9	99*	10
